Experimental data reported in PubChem BioAssay (Tox21).
Results filed as inconclusive are left out. A number with no mark means an inactive call. The call rests on the fitted dose curve; in most records, active means well fitted inhibition curve with a large enough effect in the repeat runs; inconclusive means weak or mixed curves, or effect the other way; inactive means no such curve, though single readings can be large or run the other way.

Target: Nuclear receptor ROR-gamma (Homo sapiens) (UniProt P51449)
Assay: qHTS assay to identify small molecule antagonists of the retinoid-related orphan receptor gamma (ROR-gamma) signaling pathway (AID 1159521; further: top concentration of the series differs between compounds; nearly all actives have a fitted effect of over 50% in size)
Conditions: Tet-on RORgamma CHO cells, RORE-luciferase, 16 h; series mostly up to 92.4 µM; activity change, negative = inhibition: at the top concentration
Summary of the method: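 Cells were plated, rested 4 h at 37 C, exposed to compounds for 2 h, then given 1 uM final doxycycline hyclate to induce RORγ expression. After 16 h, ONE-Glo luminescence from the ROR response element reporter was measured.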
On the % scale 0 is the no-effect control and ±100 the full control effect.

SMILES | activity change, negative = inhibition
C[N+]1(C)[C@@H]2CC(OC(=O)[C@H](CO)c3ccccc3)C[C@H]1[C@@H]1O[C@@H]12 (some centres undefined) | 21.4% [at 42.5 µM]
CC1=NN(c2cccc(S(=O)(=O)O)c2)C(=O)C1 | -26.1%
CC(=O)Nc1ccc(OCC(O)CNC(C)C)cc1 (centres undefined) | -0.641% [at 42.5 µM]
NS(=O)(=O)Cc1noc2ccccc12 | 25.9% [at 42.5 µM]
CCCO[Si](OCCC)(OCCC)OCCC | 7.97%
C[C@H]1C[C@H]2[C@@H]3CCC4=CC(=O)C=C[C@]4(C)[C@H]3C(=O)C[C@]2(C)[C@@]1(O)C(=O)CO | 25.4% [at 42.5 µM]
CCCc1nn(C)c2c(=O)[nH]c(-c3cc(S(=O)(=O)N4CCN(C)CC4)ccc3OCC)nc12 | -12.3% [at 42.5 µM]
CN(C)C(=O)Oc1cccc([N+](C)(C)C)c1 | -0.437% [at 42.5 µM]
CC[C@H]1OC(=O)[C@H](C)[C@@H](O[C@H]2C[C@@](C)(OC)[C@@H](O)[C@H](C)O2)[C@H](C)[C@@H](O[C@@H]2O[C@H](C)C[C@H](N(C)C)[C@H]2O)[C@](C)(OC)C[C@@H](C)C(=O)[C@H](C)[C@@H](O)[C@]1(C)O | 6%
CCCCOCCOC(=O)COc1cc(Cl)c(Cl)cc1Cl | 3.46%
CC1(C)[C@@H]2CC[C@@]1(C)[C@H](O)C2 | -4.9%
O=C(CO)[C@@H](O)[C@H](O)[C@@H](O)CO | 14.9% [at 42.5 µM]
CC1CCC(CO)CC1 (centres undefined) | 1.98%
CCCCS(=O)(=O)N[C@@H](Cc1ccc(OCCCCC2CCNCC2)cc1)C(=O)O | 8.22% [at 42.5 µM]
NC(=O)Cc1cccc2ccccc12 | 16.4%
CCCC[N+](C)(CCCC)CCCC | 5.38%
CCOC(=O)c1ccccc1 | -0.555%
C=CN1CCCCCC1=O | 7.5%
CO/N=C(\C(=O)N[C@@H]1C(=O)N2C(C(=O)O)=C(CSc3nc(=O)c(O)nn3C)CS[C@H]12)c1csc(N)n1 | 19.9% [at 42.5 µM]
CC/C=C\CCOC(C)OCC (centres undefined) | 9.45% [at 42.5 µM]
O=C(O)c1cn(C2CC2)c2cc(N3CCNCC3)c(F)cc2c1=O | -0.627% [at 42.5 µM]
CCCCCCCCCCCCSC | -1.79%
CC(C)c1ccc2ncccc2c1 | -7.53%
C[N+]12CCC(CC1)C(OC(=O)C(O)(c1ccccc1)c1ccccc1)C2 (centres undefined) | 14.9% [at 42.5 µM]
CCN[C@@H]1C[C@H](N)[C@@H](OC2OC(CN)=CCC2N)[C@H](O)[C@H]1O[C@H]1OC[C@](C)(O)[C@H](NC)[C@H]1O (some centres undefined) | 45.3% [at 0.35 µM]
CCCCCCCCCCCCCCC(=O)O | 25.4%
O=C1NC(=O)C2CC=CCC12 (centres undefined) | 12.6%
N[C@H](C(=O)O)[C@@H](O)c1ccc(O)c(O)c1 | 18.3% [at 42.5 µM]
COc1ccnc(CS(=O)c2nc3cc(OC(F)F)ccc3[nH]2)c1OC (centres undefined) | -19%
